Measured values published in PubChem BioAssay (NCATS).
Records with an inconclusive call do not appear. A call without a number means that no potency is given here. Calls of active or inactive are those of the source. Unless noted, calls come from the whole dose curve; as a rule, active = well fitted curve in the direction sought with a large enough effect; inconclusive = small, poorly fitted or top-dose-only effect, or another doubt; inactive = no such curve, though single readings can be large; an effect the other way counts as inactive or inconclusive. Where a SMILES comes first, the peptide text is derived from it.

Assays:
[1] = tested on: Zika virus NS2B-NS3 protease; assay: Primary screen GU AMC qHTS for Zika virus inhibitors (AID 1347154); note: nearly all actives have a fitted effect of over 70% in size
Procedure, shortened: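 Unlinked Zika NS2B hydrophilic domain/NS3 protease domain noncovalent complex (25 nM final) in 10 mM Tris-HCl pH 8.0, 0.01% Tween 20, with AMC peptide substrate. Fluorescence (ex 340, em 450 nm) change over 15 min, room temperature; percent inhibition fitted to 4-parameter Hill equation.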

[2] = Primary qHTS for small molecule stabilizers of the endoplasmic reticulum resident proteome: Secreted ER Calcium Modulated Protein (SERCaMP) assay (AID 1508630)
Procedure, shortened: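 The SH-SY5Y reporter protocol was run at 3 concentrations up to 38.3 uM (primary) or 11 concentrations (follow-up): 16 h compound, 100 nM thapsigargin for 4 h, then extracellular luciferase luminescence.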

[3] = target: Cytochrome P450 1A2 (Homo sapiens) (UniProt P05177); assay: p450-cyp1a2 (AID 410; calls by dose curve)
Cytochrome P450 1A2 (Homo sapiens), sequence (P05177 whole entry, looked up): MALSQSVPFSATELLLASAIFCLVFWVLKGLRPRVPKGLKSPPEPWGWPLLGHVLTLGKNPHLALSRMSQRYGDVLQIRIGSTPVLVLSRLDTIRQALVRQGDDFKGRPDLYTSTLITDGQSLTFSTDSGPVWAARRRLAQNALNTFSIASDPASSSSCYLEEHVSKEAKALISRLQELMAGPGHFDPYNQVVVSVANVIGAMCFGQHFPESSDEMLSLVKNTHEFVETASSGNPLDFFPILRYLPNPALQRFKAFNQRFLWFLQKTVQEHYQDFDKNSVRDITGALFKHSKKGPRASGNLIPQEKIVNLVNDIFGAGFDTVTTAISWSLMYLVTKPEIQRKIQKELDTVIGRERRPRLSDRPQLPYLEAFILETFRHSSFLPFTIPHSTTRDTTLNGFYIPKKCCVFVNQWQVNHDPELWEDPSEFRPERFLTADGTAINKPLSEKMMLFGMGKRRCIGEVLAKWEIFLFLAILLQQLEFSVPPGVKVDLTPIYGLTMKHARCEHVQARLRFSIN
Procedure, shortened: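 Luminescent demethylation readout: Luciferin-ME (100uM, equal to Km) turned over by 20nM CYP1A2 for 60 min at room temperature after NADPH regeneration addition, following 10 min compound preincubation. Normalization used 57 uM furafylline as full inhibition.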

[4] = target: Glucocorticoid receptor (Homo sapiens) (UniProt P04150); assay: GR-GFP Redistribution (AID 450;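 active = compounds whose dose series gives a full or clear partial fitted curve of increased nuclear translocation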; note: potency is the fitted concentration of half-maximal effect); details: U2OS GR-GFP nuclear translocation, laser cytometry, 2 h
Glucocorticoid receptor (Homo sapiens), sequence (P04150 whole entry, looked up, the tested form may be a part): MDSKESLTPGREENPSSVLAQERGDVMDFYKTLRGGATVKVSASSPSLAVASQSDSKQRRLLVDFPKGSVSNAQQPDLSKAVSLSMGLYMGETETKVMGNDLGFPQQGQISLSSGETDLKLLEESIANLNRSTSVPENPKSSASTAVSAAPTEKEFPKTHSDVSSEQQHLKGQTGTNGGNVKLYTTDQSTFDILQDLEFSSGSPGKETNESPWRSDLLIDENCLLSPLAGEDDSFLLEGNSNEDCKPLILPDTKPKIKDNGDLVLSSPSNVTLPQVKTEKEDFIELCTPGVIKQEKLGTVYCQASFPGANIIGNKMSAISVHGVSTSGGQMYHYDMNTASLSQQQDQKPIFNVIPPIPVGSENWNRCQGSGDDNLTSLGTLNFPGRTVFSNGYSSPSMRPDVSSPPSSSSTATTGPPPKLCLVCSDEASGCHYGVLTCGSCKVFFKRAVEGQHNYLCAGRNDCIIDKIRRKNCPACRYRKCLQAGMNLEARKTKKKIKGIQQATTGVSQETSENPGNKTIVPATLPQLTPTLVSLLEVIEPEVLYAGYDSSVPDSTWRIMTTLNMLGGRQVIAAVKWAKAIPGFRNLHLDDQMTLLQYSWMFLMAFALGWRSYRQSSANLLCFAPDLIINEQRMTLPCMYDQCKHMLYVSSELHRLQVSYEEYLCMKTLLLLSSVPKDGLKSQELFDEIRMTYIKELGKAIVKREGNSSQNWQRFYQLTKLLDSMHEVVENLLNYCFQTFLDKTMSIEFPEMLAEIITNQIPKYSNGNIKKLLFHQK

[5] = target: Glucocorticoid receptor (Homo sapiens) (UniProt P04150); assay: GR-EFC Redistribution (AID 451; calls by dose curve; note: potency is the fitted concentration of half-maximal effect); details: CHO-K1 GR-EFC translocation, beta-gal luminescence, 2 h
Procedure, shortened: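 CHO-K1 cells stably expressing nuclear-localized β-gal enzyme acceptor and GR fused C-terminally to the enzyme donor fragment; ligand-driven nuclear translocation restores β-gal by complementation. Compounds titrated up to 46 uM final, 2 h at 37 °C; luminescence read.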

[6] = target: Mitogen-activated protein kinase 10 (Mus musculus) (UniProt Q61831); assay: JNK3 AlphaScreen Assay (AID 530; active = well fitted curve in either direction with a large enough effect, not every such curve was filed as active;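 note: kinase came from lysate of stimulated human HepG2 cells; signal reports phosphorylation of biotinylated GST-cJun 1-79 at Ser73 with 10 µM ATP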)
Procedure, shortened: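 Phosphorylation of biotinylated GST-cJun(1-79) at Ser73 is measured by AlphaScreen proximity luminescence. Enzyme is JNK3 in HepG2 lysates activated with interleukin-1beta and tumor necrosis factor alpha; ATP is 10 uM final.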

[7] = target: 3',5'-cyclic-AMP phosphodiesterase 4B (Homo sapiens) (UniProt Q07343); assay: qHTS Assay for Inhibitors of PDE-IV (AID 607; active = well fitted activation curve with a large enough effect in the main read-out, with a control signal flat, not every such curve was filed as active)
3',5'-cyclic-AMP phosphodiesterase 4B (Homo sapiens), sequence (Q07343 whole entry, looked up): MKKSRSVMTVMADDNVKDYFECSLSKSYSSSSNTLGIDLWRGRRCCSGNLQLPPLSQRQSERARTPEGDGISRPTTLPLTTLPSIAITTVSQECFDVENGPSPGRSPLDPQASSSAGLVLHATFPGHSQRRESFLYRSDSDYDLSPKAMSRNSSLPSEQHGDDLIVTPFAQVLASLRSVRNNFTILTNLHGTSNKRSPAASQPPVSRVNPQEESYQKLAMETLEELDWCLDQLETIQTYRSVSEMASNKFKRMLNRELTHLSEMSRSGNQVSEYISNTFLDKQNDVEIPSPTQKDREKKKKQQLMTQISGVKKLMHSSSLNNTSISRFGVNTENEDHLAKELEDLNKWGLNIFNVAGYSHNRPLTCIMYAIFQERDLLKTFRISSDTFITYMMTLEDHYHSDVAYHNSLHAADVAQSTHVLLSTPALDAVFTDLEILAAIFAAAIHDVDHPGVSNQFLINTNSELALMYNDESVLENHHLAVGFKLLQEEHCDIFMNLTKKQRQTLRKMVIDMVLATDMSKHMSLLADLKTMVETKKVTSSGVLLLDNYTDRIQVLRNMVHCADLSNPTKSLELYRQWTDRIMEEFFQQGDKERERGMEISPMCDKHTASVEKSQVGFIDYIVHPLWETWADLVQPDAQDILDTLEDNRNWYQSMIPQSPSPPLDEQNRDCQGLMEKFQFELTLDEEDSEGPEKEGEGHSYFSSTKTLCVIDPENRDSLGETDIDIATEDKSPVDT
Procedure, shortened: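 ACTOne HEK293 cells carry a modified cAMP-gated CNG channel and express endogenous PDE4; plated 1000 cells/well, compounds up to 22.9 uM final. Membrane-potential dye fluorescence (ex 535/em 590) was read; parental cells received 10 uM forskolin + 100 uM RO 20-1724.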

[8] = qHTS Assay for Lipid Storage Modulators (AID 1519; calls by dose curve); details: Drosophila S3 cells, BODIPY lipid droplet/cell ratio, laser cytometry, cells loaded with oleic acid; for activity change, negative = inhibition: at 57.5 µM (top of the series)
Procedure, shortened: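 Cells seeded at 5,000 per well were treated with compounds over a concentration series and loaded with oleic acid (400 uM, as added). Lipid droplet fluorescence (488 nm excitation, 500-530 nm channel) was read by laser-scanning cytometry and normalized to 20 uM Triacsin C.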

[9] = target: Ubiquitin carboxyl-terminal hydrolase 1 (Homo sapiens) (UniProt O94782); assay: Inhibitors of USP1/UAF1: Pilot qHTS (AID 504865);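 note: rhodamine fluorescence freed from ubiquitin-rhodamine substrate followed over time; top concentration of the series differs between compounds; nearly all actives have a fitted effect of over 35% in size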
Ubiquitin carboxyl-terminal hydrolase 1 (Homo sapiens), sequence (O94782 whole entry, looked up): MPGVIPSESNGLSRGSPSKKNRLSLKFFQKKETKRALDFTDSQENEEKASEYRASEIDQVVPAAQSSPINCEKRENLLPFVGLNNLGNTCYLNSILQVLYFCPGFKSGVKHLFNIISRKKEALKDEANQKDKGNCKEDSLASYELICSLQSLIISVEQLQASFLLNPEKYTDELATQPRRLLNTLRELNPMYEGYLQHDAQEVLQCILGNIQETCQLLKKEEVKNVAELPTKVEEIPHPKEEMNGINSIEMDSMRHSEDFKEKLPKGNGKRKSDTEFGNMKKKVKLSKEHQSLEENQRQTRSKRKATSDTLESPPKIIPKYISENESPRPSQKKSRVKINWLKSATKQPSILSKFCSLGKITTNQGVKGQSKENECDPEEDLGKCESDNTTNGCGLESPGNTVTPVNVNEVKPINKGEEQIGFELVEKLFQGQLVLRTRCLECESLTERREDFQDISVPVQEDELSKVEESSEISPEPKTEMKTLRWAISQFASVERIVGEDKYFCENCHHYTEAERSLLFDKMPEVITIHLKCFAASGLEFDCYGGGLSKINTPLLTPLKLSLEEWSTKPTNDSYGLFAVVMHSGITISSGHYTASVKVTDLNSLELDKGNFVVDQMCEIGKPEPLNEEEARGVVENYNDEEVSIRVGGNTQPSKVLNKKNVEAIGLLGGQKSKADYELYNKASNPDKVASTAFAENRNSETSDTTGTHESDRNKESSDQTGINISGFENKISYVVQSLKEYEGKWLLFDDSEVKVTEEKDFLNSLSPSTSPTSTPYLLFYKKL
Procedure, shortened: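 In 50mM HEPES pH 7.8 containing 0.5mM EDTA, 1mM TCEP, 0.1 mg/ml BSA and 0.01% Tween-20, 1nM USP1/UAF1 is exposed to compound for 15 min, then Ub-Rho (150nM final) is added and fluorescence is read over time.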

[10] = target: DNA dC->dU-editing enzyme APOBEC-3G (Homo sapiens) (UniProt Q9HC16); assay: qHTS for inhibitors of Vif-A3G interactions: Validation (AID 588379)
DNA dC->dU-editing enzyme APOBEC-3G (Homo sapiens), sequence (Q9HC16 whole entry, looked up): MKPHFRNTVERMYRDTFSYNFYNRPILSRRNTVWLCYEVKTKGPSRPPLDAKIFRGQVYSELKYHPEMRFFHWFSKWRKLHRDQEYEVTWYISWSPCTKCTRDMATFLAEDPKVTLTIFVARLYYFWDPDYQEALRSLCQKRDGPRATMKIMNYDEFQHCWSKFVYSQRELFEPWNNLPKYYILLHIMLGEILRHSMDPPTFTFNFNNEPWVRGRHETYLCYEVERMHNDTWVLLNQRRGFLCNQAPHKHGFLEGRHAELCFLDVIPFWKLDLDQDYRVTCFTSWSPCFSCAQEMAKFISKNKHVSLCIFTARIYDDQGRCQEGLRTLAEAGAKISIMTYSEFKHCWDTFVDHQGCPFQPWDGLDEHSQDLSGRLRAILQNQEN
Procedure, shortened: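 Yellow fluorescence (Ex 488, Em 500-530) of Vif-coexpressing HeLa A3G-eYFP cells, scanned by Acumen cytometer, reports blocked A3G degradation. Cells plated at 700/well overnight at 37 deg C before compound addition, then a further overnight compound incubation at 37 deg C.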

[11] = measured here: cell count channel max response
[12] = measured here: lipid channel max response

O=C1CSC(c2ccccc2Cl)c2cc(Cl)ccc2N1 (stereo unspecified)
Potency [1]: inactive
Potency [2]: inactive

NCCCC[C@H](NC(=O)[C@H](Cc1ccccc1)NC(=O)[C@H](CCCN=C(N)N)NC(=O)[C@@H](N)Cc1ccc(O)cc1)C(N)=O
activity change, negative = inhibition [1]: 9.11% [at 6.83 µM] (inactive)
activity change, negative = inhibition [2]: -26.5% [at 3.88 µM] (inactive)

O=C(O)C1CN(CP(=O)(O)O)CCN1 (stereo unspecified)
Potency [1]: inactive
Potency [2]: inactive

NC1(c2ccccc2Cl)CCCCC1=O (stereo unspecified)
Potency [1]: inactive
Potency [2]: inactive

Nc1ncnc2c1ncn2[C@@H]1O[C@H](COP(=O)(O)CP(=O)(O)O)[C@@H](O)[C@H]1O
Potency [1]: inactive
Potency [2]: inactive

CCCCCCCCCCCCCCCCOC[C@@H](COP(=O)([O-])OCC[N+](C)(C)C)OC(C)=O
activity change, negative = inhibition [1]: 5.71% [at 6.83 µM] (inactive)
activity change, negative = inhibition [2]: -29.1% [at 3.88 µM] (inactive)

O=C(O)/C=C/CO
Potency [1]: inactive
Potency [2]: inactive

CC1(C)[C@@H](O)C[C@H]2[C@](C)(O)[C@@H]3CC[C@H]4[C@@H](O)[C@@]3(C[C@@H](O)[C@@]21O)C[C@@]4(C)O
Potency [1]: inactive
Potency [2]: inactive

CCCC[C@H]1C(=O)O[C@H](C)[C@H](NC(=O)c2cccc(NC=O)c2OC)C(=O)O[C@@H](C)[C@@H]1OC(=O)CC(C)C
Potency [1]: inactive
Potency [2]: inactive

CO[C@@H]1C[C@@H](C[C@H]2CC[C@H](C)[C@@H]([C@@H](C)C(=O)O)O2)O[C@]2(O[C@](C)([C@H]3CC[C@@](C)(C4OC([C@H]5O[C@@](O)(CO)[C@H](C)C[C@@H]5C)C[C@@H]4C)O3)C[C@H]2C)[C@@H]1C (stereo partly specified)
Potency [1]: inactive
Potency [2]: inactive

CC1CCC2C(C)C(=O)OC3O[C@]4(C)CCC1[C@@]32OO4 (stereo partly specified)
Potency [1]: inactive
Potency [2]: inactive

COc1ccc2c(CCN)c[nH]c2c1
Potency [1]: inactive
Potency [2]: inactive

COc1ccc(C(=O)O[C@H]2CC[C@@]3(C)C4CCC5[C@]6(O)C[C@H](O)[C@@]7(O)C(CN8C[C@@H](C)CC[C@H]8[C@@]7(C)O)[C@]6(O)C[C@@]53O[C@@]42O)cc1OC (stereo partly specified)
Potency [1]: inactive
Potency [2]: inactive

N[C@]1(C(=O)O)CC[C@@H](C(=O)O)C1 (racemic)
Potency [1]: inactive
Potency [2]: inactive

NC(=O)[C@@H]1CCCN1C(=O)[C@H](Cc1ccccc1)NC(=O)[C@@H]1CCCN1C(=O)[C@@H](N)Cc1ccc(O)cc1 (H-YPFP-NH2)
activity change, negative = inhibition [1]: 12.8% [at 6.83 µM] (inactive)
activity change, negative = inhibition [2]: -13.2% [at 3.88 µM] (inactive)

CC(C)[C@]1(O)[C@@H](OC(=O)c2ccc[nH]2)[C@@]2(O)[C@@]3(C)C[C@]4(O)O[C@@]5([C@H](O)[C@@H](C)CC[C@]35O)[C@@]2(O)C41C
Potency [1]: inactive
Potency [2]: inactive

CC[C@H](C)[C@H](NC(=O)[C@H](CCCN=C(N)N)NC(=O)[C@H](CCCN=C(N)N)NC(=O)[C@H](CC(C)C)NC(=O)[C@H](Cc1ccccc1)NC(=O)CNC(=O)CNC(=O)[C@@H](N)Cc1ccc(O)cc1)C(=O)N[C@@H](CCCN=C(N)N)C(=O)N1CCC[C@H]1C(=O)N[C@@H](CCCCN)C(=O)N[C@@H](CC(C)C)C(=O)N[C@@H](CCCCN)C(=O)O
activity change, negative = inhibition [1]: 3.59% [at 6.83 µM] (inactive)
activity change, negative = inhibition [2]: -25.4% [at 3.88 µM] (inactive)

CC(C)C[C@H](NC(=O)[C@H](Cc1ccccc1)NC(=O)CNC(=O)[C@H](CO)NC(=O)[C@@H](N)Cc1ccc(O)cc1)C(=O)N[C@H](C(=O)O)[C@H](C)O
activity change, negative = inhibition [1]: 10.8% [at 6.83 µM] (inactive)
activity change, negative = inhibition [2]: -28.8% [at 3.88 µM] (inactive)

C=C1C(=O)O[C@@H]2C[C@@H](C)[C@@H]3C=CC(=O)[C@@]3(C)[C@@H](O)[C@H]12
Potency [1]: inactive
Potency [2]: inactive

CC(C)(C)NC[C@H](O)COc1cccc2[nH]c(C#N)cc12
Potency [1]: inactive
Potency [2]: inactive

CCCCC/C=C\C/C=C\C/C=C\CCCCCCC(=O)NCCO
activity change, negative = inhibition [1]: 14.4% [at 6.83 µM] (inactive)
activity change, negative = inhibition [2]: -18.9% [at 3.88 µM] (inactive)

CC(N)(COP(=O)(O)Oc1ccccc1)C(=O)O (stereo unspecified)
Potency [1]: inactive
Potency [2]: inactive

C[C@]12CCC3C(CC[C@H]4C[C@H](O)CC[C@]34C)[C@@H]1CC[C@@H]2C(=O)CO (stereo partly specified)
Potency [1]: inactive
Potency [2]: inactive

C[C@H](NC(=O)[C@@H](N)Cc1ccc(O)cc1)C(=O)N[C@@H](Cc1ccccc1)C(=O)N[C@@H](Cc1ccccc1)C(N)=O (H-YAFF-NH2)
activity change, negative = inhibition [1]: 0.112% [at 6.83 µM] (inactive)
activity change, negative = inhibition [2]: -10.3% [at 3.88 µM] (inactive)

CCCCC[C@@H](/C=C/C=C\C/C=C\C/C=C\CCCC(=O)O)OO
activity change, negative = inhibition [1]: 15.4% [at 0.59 µM] (inactive)
activity change, negative = inhibition [2]: -17.3% [at 0.478 µM] (inactive)

Cc1ccc2c(c1)Cc1c(C(=O)NC3CCCCC3)nn(-c3ccc(Cl)cc3Cl)c1-2
Potency [1]: inactive
Potency [2]: inactive

O=C(NC1CCCCC1)c1cn(CCN2CCOCC2)c2cc(Cl)ccc2c1=O
Potency [1]: inactive
Potency [2]: inactive

CCCN(C/C=C/I)C1CCc2ccc(O)cc2C1 (stereo unspecified)
Potency [1]: inactive
Potency [2]: inactive

CC(=O)C1CCC2C3CCC4CC(C)(O)CCC4(C)C3CCC12C (stereo unspecified)
Potency [1]: inactive
Potency [2]: inactive

COc1cc(OC2CCN(C(C)=O)CC2)ccc1C(=O)N1CCC(N2C(=O)OCc3ccccc32)CC1
Potency [1]: inactive
Potency [2]: inactive

CC(=O)O[C@@H]1CN2CCC1CC2
Potency [3]: inactive
Potency [4]: > 46 µM (inactive)
Potency [5]: > 46 µM (inactive)
outcome [6]: inactive
Potency [7]: inactive
activity change, negative = inhibition [8]: 2.83% (inactive)
max response [8, 11]: -10.5%
max response [8, 12]: -8.98%
Potency [9]: inactive
Potency [10]: inactive
Potency [1]: inactive
Potency [2]: inactive

Cc1ccc(C[N+](C)(C)C)o1
Potency [4]: > 46 µM (inactive)
Potency [5]: > 46 µM (inactive)
activity change, negative = inhibition [8]: 4.98% (inactive)
max response [8, 11]: 20.9%
max response [8, 12]: 30.2%
Potency [9]: inactive
Potency [10]: inactive
Potency [1]: inactive
Potency [2]: inactive
